In all, about 25,000 sequences were measured (“ln(normalized median fluorescence intensity)”: median about 7.1, highest 2% from about 10 on). The sample holds the highest values, similar sequences and a random draw of the others, so the mix is not that of the screen.
The sequences below were run on PfSIP2 AP2 domain 1 (GST-tagged) (assay: gcPBM binding intensity (ln(normalized median fluorescence intensity)); higher = stronger DNA binding).
In short: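 The binding buffer was 1× PBS containing 1% milk, 0.2 mg/ml BSA, 0.5% salmon testes DNA and 0.03% Triton X-100. In it, GST-tagged P. falciparum DNA-binding domains expressed in E. coli were applied for 1 h to an Agilent 4 × 180k array of primer-extended double-stranded 36-bp intergenic genomic probes plus negative controls. Binding intensity, read with Alexa488 anti-GST antibody and a 488 nm scan, is the highest Masliner-normalised natural-log median intensity across replicate spots of either probe orientation.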

Sequence | gcPBM binding intensity (ln)
AAATATAATATACAAAGTACTTTTTCATCTTATATA [XGTACX_site8771] | 6.84
ATATAATCAACTGCAAAGGTTTAAAAGGAAAAAATA [CACACA_negctrl_site989] | 6.79
ATTTTTTTTTTTTTTTGTACGAATAATATGTATGAA [XGTACX_site5318] | 7.12
ATATATAATTAATTTTGTACACATAAAAAAAAAAAT [XGTACX_site6647] | 7.25
TTATAAAGAATTAGGAGTACAAATGCATATATAATA [XGTACX_site6580] | 7.3
ATAAAACGTACAATGGTGCATATAAATAATATATAT [GTGCAC_site9960] | 10.8
CTATAAATATTTTATTGTACACACTTTTTATGAATG [XGTACX_site6711] | 7.22
TTTTTTTTTTTTCACGTGCACTATACATATAAGTAA | 10.5
GGTATACATATTAAATGTACATATTTTAACAATAAG [XGTACX_site4868] | 7.1
TTATATTAGCCGATGGTGCATATATTTATAGGAAAA [GTGCAC_site9518] | 10.1
AGGAAAAACTTGAATGCATGCGCACATTCTAGTTTG [TGCATGCA_site776] | 6.99
GATGTTTCTATTTTAGTGCATTTTAAATAAATAAAT | 9.4
CCCCCCCACGAACACACACACATACATACCACATAT [CACACA_site7149] | 9.05
TTTATTTTGTTTATGGTGCATTTTATGTAAATATAT | 10.8
TTTATATTAATTGATGTGCACTGAAATATTTGTCCA [GTGCAC_site9655] | 10.2
AATATTGCACCATTTTGTACATAATATATTCAAATA [XGTACX_site475] | 10.7
AACTTTTTACAAACAGGTACGCATATATATATATAT [XGTACX_site5081] | 8.9
GGAAAATACATTCCAGTGCATTAATTTATTCAACGT | 8.59
TTTTTTTTTTTTTGTTGTACCCATCATATATACATA [XGTACX_site4342] | 7.11
CCTTTATAAAAAAGTAGTACACAATGAATTTATAAT [XGTACX_site5523] | 7.1

Sequence | gcPBM binding intensity (ln)
CATTTTTTGCTTTCAACACACATACAATATAAATAA [CACACA_site7858] | 7.27
TAATGGATTATACGTGCACACATATATACAAATAAA [CACACA_site8116] | 10.5
AATAATTCATCATATGCACACACAATACCAAAATGT [CACACA_site7945] | 8.05
TAATAATTTTATAAAGTGCATAAAAATAAAAATTTT | 8.89
GCTATTTATTTATATTGTACTTTTTTTTTTTTTTTT [XGTACX_site3624] | 7.67
GATATATAAATAGATACACACATACATACATACATA [CACACA_site6260] | 7.18
TTAGCAGGACGTTTGGTGCACGTACTGTTTTTCTTT [GTGCAC_site9856] | 10.3
AATTATATTTAGTATATGCACACTTTATGTTTGTTA [CACACA_site2025] | 7.9
AAAAATAAAGGGTGTGCACACAAAAATATATATATA [CACACA_site1727] | 9.1
GTATATAATATTAGTGCACACACAAAAATGTACTAA [CACACA_site8112] | 10.9
ATTATTTTGTTTATTACATGCAGGTGTATATTACAG [TGCATGCA_site723] | 7.2
TCATTGAAAATTGTTGCACACATAATAATTAAATAT [CACACA_site8554] | 7.36
CATTTTGTAAGATATGCACACATGGATCATATTTTA [CACACA_site423] | 6.94
ATTCCACCTTAAAACTGTACTTTCTCAATCTTTTAT [XGTACX_site796] | 7.22
TAAACATAAATATGCACACATATACAGATATTCATA [CACACA_site5471] | 7.04
TATATAAACCCACCTACACACACAACGTAAATGCAT [CACACA_site8702] | 7.1
TCCCCTTAATTTAAAACACACAAACAAATAAGTTAG [CACACA_site5973] | 6.91
CATTTTTCTATATGTGCATGTAAGATAAGAATAATT [TGCATGCA_site107] | 8.22
ATATTTTATATATTTGTGCACAATATTATAATATAT | 8.63
TTTTATTTAGGAGGTGCATGTAATACGGAACATAAT [TGCATGCA_site827] | 11.2

Sequence | gcPBM binding intensity (ln)
TTTCTAATTTATATCACACACATATAAATATAGTAA [CACACA_site6210] | 7.19
TTTTTTTTTTTTTTTGCATGTTGAAAATAAAATTAT [TGCATGCA_site86] | 6.92
CTTATTGATTTAAAAAGTACATATATGTATATACAC [XGTACX_site4072] | 7.05
ATTCATTTACCAATGGTGCAATATATTTTTATAATG | 10.3
AAATGTAATAATAAATGTACAAACATATATATGTAT [XGTACX_site8718] | 6.94
AAAAAAAAAAAAGAAACACACACATTTGTATATAAT [CACACA_site8648] | 6.93
CATACATACAGATATACACACATATATAATAATATA [CACACA_site5477] | 7.14
TGCAAAAAATTCCACACACACACACGCATATAAATA [CACACA_site6696] | 7.27
TAATTACACTTTAAAAGTACATATATAATAACATTA [XGTACX_site379] | 7.04
TTATATAATTTAATAGTGCAATTATATTAATTTTTC | 7.73
TTAAATTACTAATGTGCACACATACTAACGTTTAAA [CACACA_site3573] | 9.21
CTGTCTGCAGATATGGTGCATTTGTAAGATCTTACA [GTGCAC_site9870] | 10.4
TTATTTTTATTATAAATTATAAAATATAAATAAATA [GTGCAC_negctrl_site616] | 6.79
TGCCCTTTGGTTATAACACACATGCACCCGTAAATA [CACACA_site3842] | 11.9
TTTTTTTGTTAAAAGGTGCTAATATATATAAGTGCT | 9.03
TCAAAAGAATAATTGGTGCAAATTATATAATATAAT [GTGCAC_site9804] | 10.2
GAAAAATATATTCTGGTGCATGAATAAAATCATAAA | 10.2
AGAAATAAGAAATATACACACATATATATATATATA [CACACA_site2808] | 9.79
TTATTTTAATTTTTGGTGCATATTCAAGTGTACCTT [GTGCAC_site9791] | 9.68

Source: the supplement of paper PMC11417369
